Source: the supplement of paper PMC12350171
Counter-ions that a name gives are not always drawn.

system: Haemophilus parainfluenzae; experiment: growth AUC normalised to DMSO control (fraction of control); higher = less growth inhibition, active = hit call of the paper; details: 20 µM
How it was run: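 After two anaerobic passages, pathogens were added at a starting OD578 of 0.01 to pre-reduced mGAM plates holding compound at 20 μM with 1% DMSO; hemin and NAD were supplemented for Haemophilus parainfluenzae. Sealed with breathable membranes, plates were read at OD578 hourly for 24 h, in three biological replicates. The trapezoidal rule, applied up to the exponential-to-stationary transition, gave the growth-curve AUC, which was normalised to DMSO controls on the same plate.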

Q: `COc1cccc(N(C)C(=S)Oc2ccc3c(c2)CCCC3)n1` [Liranaftate] was tested. Which “growth AUC normalised to DMSO control” value did it give?
A: The value was 1.01 (inactive).

Q: Which “growth AUC normalised to DMSO control” value does the source give for `Cc1c(OCC(F)(F)F)ccnc1C[S+]([O-])c1nc2ccccc2[nH]1` (centres undefined) [Lansoprazole] here?
A: Its value is 0.873 (inactive).

Q: With `OCC(O)CN1CCN(c2ccccc2)CC1` (centres undefined) [Dropropizine] as the molecule, how does the “growth AUC normalised to DMSO control” value read?
A: Its value is 1.07 (inactive).

Q: Which “growth AUC normalised to DMSO control” value does the source give for `C[C@]12CC[C@@H]3c4ccc(OS(=O)(=O)O)cc4CC[C@H]3[C@@H]1CCC2=O` [Estropipate piperazine salt] here?
A: The value was 0.985 (inactive).

Q: How did the “growth AUC normalised to DMSO control” value turn out when `Nc1nc(O)c2ncn(CCC(CO)CO)c2n1` [Penciclovir] was run?
A: The value was 0.944 (inactive).

Q: For `O=C(O[C@@H]1C[C@@H]2C[C@H]3C[C@H](C1)N2CC3=O)c1c[nH]c2ccccc12` [Dolasetron mesilate], which “growth AUC normalised to DMSO control” value is on record?
A: Its value is 1.06 (inactive).

Q: For `CCC[C@@H]1C[C@@H](C(=O)N[C@@H]([C@H]2O[C@H](SC)[C@H](O)[C@@H](O)[C@H]2O)[C@H](C)Cl)N(C)C1` [Clindamycin hydrochloride], which “growth AUC normalised to DMSO control” value is on record?
A: Its value is 0.0463 (active).

Q: With `COc1ccc2cc([C@H](C)C(=O)O)ccc2c1` [(S)-Naproxen] as the molecule, how does the “growth AUC normalised to DMSO control” value read?
A: Its value is 1 (inactive).

Q: With `CC(=O)CCCCn1c(=O)c2c(ncn2C)n(C)c1=O` [Pentoxifylline] as the molecule, how does the “growth AUC normalised to DMSO control” value read?
A: The value was 1.01 (inactive).

Q: For `CC(C)NCC(O)c1ccc2ccccc2c1` (centres undefined) [Pronethalol hydrochloride], which “growth AUC normalised to DMSO control” value is on record?
A: Its value is 1 (inactive).

Q: For `CC(=O)CC(c1ccccc1)c1c(O)c2ccccc2oc1=O` (centres undefined) [Warfarin], which “growth AUC normalised to DMSO control” value is on record?
A: Its value is 1.02 (inactive).

Q: With `CC1(C)NC(=O)N(c2ccc([N+](=O)[O-])c(C(F)(F)F)c2)C1=O` [Nilutamide] as the molecule, how does the “growth AUC normalised to DMSO control” value read?
A: The value was 0.977 (inactive).

Q: Which “growth AUC normalised to DMSO control” value does the source give for `CN(CCOc1ccc(CC2SC(=O)NC2=O)cc1)c1ccccn1` (centres undefined) [Rosiglitazone hydrochloride] here?
A: The value was 1.06 (inactive).

Q: How did the “growth AUC normalised to DMSO control” value turn out when `CC(C)Cn1cnc2c(N)nc3ccccc3c21` [Imiquimod] was run?
A: The value was 1.08 (inactive).
